# Data from PubChem BioAssay AID588473 (Sanford-Burnham Center for Chemical Genomics, 2011).
# Screen size: about 350,000 compounds; about 1,600 (0.46%) were called active. What follows is part of a selection rich in actives, with near analogues and random picks from the rest. Unmarked numbers belong to inactive results.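 Rule for the calls: active = activation of at least 50%, plus an integration ratio under a set limit after plate pattern correction; inactive = the rest.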
# System: CRF-binding protein / CRF receptor 2 complex (human)
# Assay: agonists of CRF-BP/CRF-R2 complex, primary screen, cell-based, HEK293, calcium dye fluorescence, uHTS (AID 588473);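 note: plate controls were neutral control wells without compound for no effect and CRF at EC100 for full effect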
# Settings: calcium dye fluorescence (FLIPR), at 13.2 µM, active compounds read high
row,Compound,activation
1,COc1cccc(N2C(=O)NC(=O)/C(=C\c3ccc([N+](=O)[O-])s3)C2=O)c1,4.02%
2,CCCCC(=O)N/N=C/c1c(O)n(CCC2=CCCCC2)c(=O)[nH]c1=O,0.08%
3,O=C(c1cc(S(=O)(=O)N2CCOCC2)ccc1F)N1CCC2(CC1)OCCO2,2.62%
4,Cn1c(O)c(C=NCCCC(=O)O)c(=O)n(C)c1=O,3.61%
5,CCCCC(=O)N/N=C/c1c(O)n(CC)c(=S)n(CC)c1=O,89% (active)
6,c1ccc(C(CN2CCCCC2)c2ccccc2)cc1,-0.78% [percent of saturating CRF peptide response]
7,Cc1nc2ccccn2c1P(=S)(N1CCCCC1)N1CCCCC1,63.2% (active)
8,CCOP(=S)(OCC)C(O)CCCCCn1c(=O)c(F)cn(C2CCCO2)c1=O (stereo not given),-3.57%
9,COC(=O)C1=C(c2ccc(C(C)=O)cc2)C[C@@H]2CC[C@H]1N2C(=O)NCCNC(C)=O,-2% [percent of saturating CRF peptide response]
10,CCCCCn1c(=O)c(C(=O)NCc2ccccc2)c(O)c2ccccc21,4.58%
11,COc1ccc(C2NCc3ccc4c(c3-n3cccc32)OCO4)cc1OC (stereo not given),-1.07%
12,COc1cccc(N2C(=O)NC(=O)/C(=C\c3cn(C)c4ccccc34)C2=O)c1,113% (active)
13,COC(=O)N(c1ccc(OC)cc1)P1(=S)OCCC(C)O1 (stereo not given),-2.1%
14,CN1CCN(Cc2ccc(OC(F)(F)F)cc2)CC1,-0.02%
15,COc1ccc(N2C(=O)/C(=C/c3ccco3)C(=O)NC2=S)cc1,4.87%
